# Molecular target: CENPE
# Experiment: pooled miR-30 sensor sort-seq; sequence = guide strand
# Settings: shRNA
# Further: reference of the scale not given here.
row,Sequence,sensor-assay potency score (higher = more potent)
1,TAGCTGTTCATTTTGCTGCTTT,-0.023
2,TTTATCAATAGTTTCTTGGTGC,0.371
3,TTGAAGAACTTCTTGCAGCCTC,0.172
4,TTGACATCTTTTTTTAACGTAA,-0.388
5,TATAGTACCATTGTAGCCTTGT,0.768
6,TTGGAGTTCATTTTTCTCCTGT,0.691
7,TTTTGTAGCACTGATTTCCTTT,-0.158
8,TTTATCAACAGTTTCTTTGTGT,1.24
9,TTTATTTTTGTAACATAGCTTA,-0.197

# Molecular target: CENPO
# Experiment: as above
# Settings: shRNA
row,Sequence,sensor-assay potency score (higher = more potent)
1,TTATACAGCAATCTAGCACAGA,-0.484
2,TTGATCTCCACTGTTTGGTTGG,0.162
3,TATTTCTCTGATGTGCTCCCAG,-0.111
4,TTTCTGTATGACAAGGTCCACA,-1.24
5,TAGGTTTAGAAACCTCCTCAGC,-1.26
6,TTTAGGTTTAGAAACCTCCTCA,0.397
7,TAAGCATTCAGGTACTCGCAGA,-0.982
8,TTGAAACTGAAGGAAGTCCCGA,0.077
9,TATTTTTTGAAACTGAAGGAAG,-1.18
10,TTATTTTTTGAAACTGAAGGAA,-0.369
11,TTGCTCATTGATCTCCACTGTT,-0.258
12,TTTTGCAGCTATCTCTTCCAGG,0.117

# From the OligoGym collection
